Experimental data from publication PMC7862700, “An all-to-all approach to the identification of sequence-specific readers for epigenetic DNA modifications on cytosine”.

Experiments:
Assay in all cases: DAPPL (digital affinity profiling via proximity ligation, sequencing); 10 mM Tris-HCl pH 7.5, 50 mM NaCl, 1 mM DTT, 4% glycerol, room temperature, 30 min; GST-TFs on glutathione beads, 16-mer random dsDNA library, 0.1% formaldehyde crosslink after washing; high values mean tight binding
Settings in all cases: protein: recombinant; tags: N-terminal GST; dsDNA, one strand shown
ELK1 = target: T1, ELK1 (Homo sapiens, UniProt P19419 1-428)
T1 sequence: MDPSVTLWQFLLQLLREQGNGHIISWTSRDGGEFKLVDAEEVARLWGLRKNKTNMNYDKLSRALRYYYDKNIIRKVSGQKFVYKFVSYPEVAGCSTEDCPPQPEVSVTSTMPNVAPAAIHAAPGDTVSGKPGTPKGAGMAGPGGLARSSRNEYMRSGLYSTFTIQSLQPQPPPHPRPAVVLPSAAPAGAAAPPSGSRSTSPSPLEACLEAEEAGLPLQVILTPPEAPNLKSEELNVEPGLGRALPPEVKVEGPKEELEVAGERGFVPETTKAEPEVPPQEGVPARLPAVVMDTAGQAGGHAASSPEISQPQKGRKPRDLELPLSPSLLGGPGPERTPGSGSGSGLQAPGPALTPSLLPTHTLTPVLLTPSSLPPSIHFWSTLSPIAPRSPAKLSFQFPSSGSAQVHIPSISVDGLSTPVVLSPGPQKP
Method in brief: (§1)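 Yeast served to express human transcription factors as GST fusions, which were then captured on glutathione beads and labelled with DNA barcodes. Pooled with a tag-only sample, they were incubated with 200 nmole of a 16-mer random double-stranded DNA library for 30 min at room temperature in Tris/NaCl/DTT/glycerol buffer, washed, crosslinked with 0.1% formaldehyde, ligated by proximity, amplified by PCR and sequenced. Dividing each hexamer's read frequency for a factor by its frequency for the tag-only sample gives the binding signal.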

ERG = target: T2, ERG (Homo sapiens, UniProt P11308 1-479)
T2 sequence: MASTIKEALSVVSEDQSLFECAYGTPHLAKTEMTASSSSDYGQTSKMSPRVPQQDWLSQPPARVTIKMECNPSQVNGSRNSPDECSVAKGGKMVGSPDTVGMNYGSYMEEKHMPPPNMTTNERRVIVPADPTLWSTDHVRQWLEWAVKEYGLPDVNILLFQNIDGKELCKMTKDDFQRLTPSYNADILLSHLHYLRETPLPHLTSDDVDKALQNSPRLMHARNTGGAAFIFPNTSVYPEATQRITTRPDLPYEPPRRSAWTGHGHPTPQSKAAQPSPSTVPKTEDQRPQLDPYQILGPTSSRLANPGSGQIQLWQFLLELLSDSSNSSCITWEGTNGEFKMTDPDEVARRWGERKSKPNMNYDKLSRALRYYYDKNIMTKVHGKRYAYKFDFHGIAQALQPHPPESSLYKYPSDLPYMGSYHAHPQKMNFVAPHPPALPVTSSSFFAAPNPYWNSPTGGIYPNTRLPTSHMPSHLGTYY
Method in brief: as §1

EHF = target: T3, EHF (Homo sapiens, UniProt Q9NZC4 1-300)
T3 sequence: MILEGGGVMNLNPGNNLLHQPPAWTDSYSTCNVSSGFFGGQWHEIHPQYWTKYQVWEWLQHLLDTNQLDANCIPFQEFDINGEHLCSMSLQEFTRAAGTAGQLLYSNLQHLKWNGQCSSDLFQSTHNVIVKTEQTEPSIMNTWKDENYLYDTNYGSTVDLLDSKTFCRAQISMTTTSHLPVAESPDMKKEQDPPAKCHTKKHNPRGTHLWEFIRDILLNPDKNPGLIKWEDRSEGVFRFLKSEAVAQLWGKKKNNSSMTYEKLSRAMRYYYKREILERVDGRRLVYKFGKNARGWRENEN
Method in brief: as §1

SPIB = SPIB (Homo sapiens, UniProt Q01892 1-262)
Sequence of SPIB (Q01892 whole entry): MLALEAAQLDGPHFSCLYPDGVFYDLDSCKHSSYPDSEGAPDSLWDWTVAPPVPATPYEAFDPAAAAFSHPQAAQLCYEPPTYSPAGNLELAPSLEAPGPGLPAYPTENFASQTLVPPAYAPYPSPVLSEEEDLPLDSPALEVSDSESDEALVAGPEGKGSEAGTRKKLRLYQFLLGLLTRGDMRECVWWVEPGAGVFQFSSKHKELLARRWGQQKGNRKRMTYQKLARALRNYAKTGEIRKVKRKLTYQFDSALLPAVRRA
Method in brief: as §1

ELK3 = target: T4, ELK3 (Homo sapiens, UniProt P41970 1-407)
T4 sequence: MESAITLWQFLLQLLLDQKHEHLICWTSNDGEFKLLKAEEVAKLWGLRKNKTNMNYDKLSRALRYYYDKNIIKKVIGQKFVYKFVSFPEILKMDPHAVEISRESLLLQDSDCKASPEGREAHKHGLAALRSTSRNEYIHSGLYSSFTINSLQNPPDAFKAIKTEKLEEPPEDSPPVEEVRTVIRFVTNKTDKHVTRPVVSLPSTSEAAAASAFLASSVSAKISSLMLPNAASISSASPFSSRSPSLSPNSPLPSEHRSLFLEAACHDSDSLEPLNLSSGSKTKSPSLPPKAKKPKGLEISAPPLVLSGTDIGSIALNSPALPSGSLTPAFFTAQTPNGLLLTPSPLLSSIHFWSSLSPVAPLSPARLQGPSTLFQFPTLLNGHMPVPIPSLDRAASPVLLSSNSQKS
Method in brief: as §1

SPIC = target: T5, SPIC (Homo sapiens, UniProt Q8N5J4 1-248)
T5 sequence: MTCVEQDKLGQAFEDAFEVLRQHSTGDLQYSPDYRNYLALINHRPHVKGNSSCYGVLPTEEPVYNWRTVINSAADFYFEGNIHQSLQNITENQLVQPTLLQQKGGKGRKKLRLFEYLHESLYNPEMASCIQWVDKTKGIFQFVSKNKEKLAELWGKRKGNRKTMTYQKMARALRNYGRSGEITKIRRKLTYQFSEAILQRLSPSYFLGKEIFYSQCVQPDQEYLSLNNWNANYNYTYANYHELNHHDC
Method in brief: as §1

ELK4 = target: T6, ELK4 (Homo sapiens, UniProt P28324-2 1-405)
T6 sequence: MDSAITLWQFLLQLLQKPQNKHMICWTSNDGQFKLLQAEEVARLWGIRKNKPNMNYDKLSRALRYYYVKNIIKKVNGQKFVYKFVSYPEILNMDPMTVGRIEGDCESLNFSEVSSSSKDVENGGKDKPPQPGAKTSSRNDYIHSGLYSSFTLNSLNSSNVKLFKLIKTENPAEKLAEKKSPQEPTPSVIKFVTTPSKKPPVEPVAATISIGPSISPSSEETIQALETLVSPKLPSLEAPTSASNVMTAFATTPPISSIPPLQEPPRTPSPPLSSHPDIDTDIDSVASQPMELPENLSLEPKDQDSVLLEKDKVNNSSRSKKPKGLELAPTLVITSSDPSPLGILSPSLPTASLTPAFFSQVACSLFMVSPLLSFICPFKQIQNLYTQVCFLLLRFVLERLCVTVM
Method in brief: as §1

ETV2 = target: T7, ETV2 (Homo sapiens, UniProt O00321 1-342)
T7 sequence: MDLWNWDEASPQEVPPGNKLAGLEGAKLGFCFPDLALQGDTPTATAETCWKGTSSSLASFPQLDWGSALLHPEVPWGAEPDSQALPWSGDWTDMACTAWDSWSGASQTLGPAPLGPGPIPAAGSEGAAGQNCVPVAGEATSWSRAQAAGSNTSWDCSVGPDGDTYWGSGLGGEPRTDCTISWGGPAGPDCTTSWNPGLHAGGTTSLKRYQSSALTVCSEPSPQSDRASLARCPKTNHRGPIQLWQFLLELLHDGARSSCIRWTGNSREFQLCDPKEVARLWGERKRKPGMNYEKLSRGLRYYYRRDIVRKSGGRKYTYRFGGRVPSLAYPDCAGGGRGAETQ
Method in brief: as §1

ELF3 = target: T8, ELF3 (Homo sapiens, UniProt P78545 1-371)
T8 sequence: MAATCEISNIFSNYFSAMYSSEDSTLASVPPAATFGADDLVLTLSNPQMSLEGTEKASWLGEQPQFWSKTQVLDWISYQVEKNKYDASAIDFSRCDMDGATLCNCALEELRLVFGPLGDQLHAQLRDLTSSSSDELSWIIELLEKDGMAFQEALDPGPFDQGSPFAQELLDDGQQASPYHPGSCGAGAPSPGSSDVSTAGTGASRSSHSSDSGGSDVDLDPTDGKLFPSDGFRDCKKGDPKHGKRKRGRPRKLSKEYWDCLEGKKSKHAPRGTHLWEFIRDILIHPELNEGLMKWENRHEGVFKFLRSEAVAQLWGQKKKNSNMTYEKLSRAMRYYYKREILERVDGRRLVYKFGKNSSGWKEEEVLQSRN
Method in brief: as §1

ETV1 = ETV1 (Homo sapiens, UniProt P50549 1-477)
Sequence of ETV1 (P50549 whole entry): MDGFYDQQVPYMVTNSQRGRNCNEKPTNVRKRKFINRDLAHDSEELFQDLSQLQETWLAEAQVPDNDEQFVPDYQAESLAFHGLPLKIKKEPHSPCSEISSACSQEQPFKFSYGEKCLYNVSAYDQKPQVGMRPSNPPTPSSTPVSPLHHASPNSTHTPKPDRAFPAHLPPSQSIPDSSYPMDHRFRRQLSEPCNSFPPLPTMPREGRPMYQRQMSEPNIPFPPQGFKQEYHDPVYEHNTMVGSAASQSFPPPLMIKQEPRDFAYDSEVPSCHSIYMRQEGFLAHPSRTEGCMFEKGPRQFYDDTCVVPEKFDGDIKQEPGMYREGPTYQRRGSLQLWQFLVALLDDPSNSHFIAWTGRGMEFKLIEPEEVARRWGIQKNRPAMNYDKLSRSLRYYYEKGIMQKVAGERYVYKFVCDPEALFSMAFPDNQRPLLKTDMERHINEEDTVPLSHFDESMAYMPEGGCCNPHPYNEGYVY
Method in brief: as §1

ETV3L = target: T9, ETV3L (Homo sapiens, UniProt Q6ZN32 1-361)
T9 sequence: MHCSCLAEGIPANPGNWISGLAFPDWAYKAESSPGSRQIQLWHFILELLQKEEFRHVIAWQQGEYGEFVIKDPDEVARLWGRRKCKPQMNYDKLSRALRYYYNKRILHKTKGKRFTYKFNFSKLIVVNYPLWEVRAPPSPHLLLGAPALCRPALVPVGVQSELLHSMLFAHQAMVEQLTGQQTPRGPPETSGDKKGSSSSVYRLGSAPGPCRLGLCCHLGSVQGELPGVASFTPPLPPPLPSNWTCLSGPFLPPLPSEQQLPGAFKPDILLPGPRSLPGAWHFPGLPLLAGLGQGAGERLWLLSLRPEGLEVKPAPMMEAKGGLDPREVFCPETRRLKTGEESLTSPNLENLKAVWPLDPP
Method in brief: as §1

ETS2 = target: T10, ETS2 (Homo sapiens, UniProt P15036 1-469)
T10 sequence: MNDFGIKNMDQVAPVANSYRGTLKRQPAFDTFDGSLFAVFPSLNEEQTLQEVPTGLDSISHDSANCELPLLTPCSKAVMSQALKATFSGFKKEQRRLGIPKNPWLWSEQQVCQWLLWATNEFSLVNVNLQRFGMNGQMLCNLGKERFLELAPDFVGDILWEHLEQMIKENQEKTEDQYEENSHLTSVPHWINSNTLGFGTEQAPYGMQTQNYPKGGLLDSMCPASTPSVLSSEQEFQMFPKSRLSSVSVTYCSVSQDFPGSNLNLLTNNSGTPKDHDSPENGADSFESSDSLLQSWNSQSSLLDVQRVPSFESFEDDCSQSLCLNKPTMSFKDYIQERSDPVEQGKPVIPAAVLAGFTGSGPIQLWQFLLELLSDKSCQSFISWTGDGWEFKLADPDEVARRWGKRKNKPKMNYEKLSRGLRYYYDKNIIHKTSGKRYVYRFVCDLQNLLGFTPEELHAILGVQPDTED
Method in brief: as §1

ETV7 = target: T11, ETV7 (Homo sapiens, UniProt Q9Y603 1-341)
T11 sequence: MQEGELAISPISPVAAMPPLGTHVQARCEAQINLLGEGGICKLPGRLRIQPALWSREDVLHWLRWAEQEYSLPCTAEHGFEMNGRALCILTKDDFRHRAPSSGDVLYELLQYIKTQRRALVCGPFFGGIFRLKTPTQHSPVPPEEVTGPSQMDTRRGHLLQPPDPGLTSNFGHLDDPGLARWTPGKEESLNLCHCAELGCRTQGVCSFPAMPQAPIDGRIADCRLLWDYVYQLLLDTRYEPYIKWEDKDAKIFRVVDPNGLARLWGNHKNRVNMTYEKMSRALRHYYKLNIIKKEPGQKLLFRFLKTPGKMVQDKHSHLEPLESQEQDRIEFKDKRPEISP
Method in brief: as §1

ETV3 = target: T12, ETV3 (Homo sapiens, UniProt P41162-2 1-143)
T12 sequence: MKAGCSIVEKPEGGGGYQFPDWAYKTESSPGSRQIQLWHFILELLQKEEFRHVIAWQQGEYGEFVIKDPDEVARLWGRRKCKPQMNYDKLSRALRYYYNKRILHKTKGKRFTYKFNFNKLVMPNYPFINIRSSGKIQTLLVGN
Method in brief: as §1

ETV6 = ETV6 (Homo sapiens, UniProt P41212 1-452)
Sequence of ETV6 (P41212 whole entry): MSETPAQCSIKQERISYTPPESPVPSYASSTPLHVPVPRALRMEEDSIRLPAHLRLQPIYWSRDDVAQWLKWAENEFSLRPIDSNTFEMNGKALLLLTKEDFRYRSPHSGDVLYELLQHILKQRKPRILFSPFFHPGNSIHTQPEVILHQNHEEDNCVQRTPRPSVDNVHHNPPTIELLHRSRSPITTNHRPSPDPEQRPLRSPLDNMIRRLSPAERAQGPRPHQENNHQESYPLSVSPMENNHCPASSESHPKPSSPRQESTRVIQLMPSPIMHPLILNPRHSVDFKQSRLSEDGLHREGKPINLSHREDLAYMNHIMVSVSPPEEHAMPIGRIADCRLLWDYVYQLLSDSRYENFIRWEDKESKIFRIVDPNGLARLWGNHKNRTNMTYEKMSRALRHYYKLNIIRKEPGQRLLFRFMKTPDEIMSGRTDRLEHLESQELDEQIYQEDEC
Method in brief: as §1

AGTCCT
binding signal (ELK1): 1.06 fold enrichment (6-mer frequency, TF over GST control)
binding signal (ERG): 1.07 fold enrichment (6-mer frequency, TF over GST control)
binding signal (EHF): 1.03 fold enrichment (6-mer frequency, TF over GST control)
binding signal (SPIB): 1.13 fold enrichment (6-mer frequency, TF over GST control)
binding signal (ELK3): 1.01 fold enrichment (6-mer frequency, TF over GST control)
binding signal (SPIC): 1.13 fold enrichment (6-mer frequency, TF over GST control)
binding signal (ELK4): 1 fold enrichment (6-mer frequency, TF over GST control)
binding signal (ETV2): 1.02 fold enrichment (6-mer frequency, TF over GST control)
binding signal (ELF3): 1.03 fold enrichment (6-mer frequency, TF over GST control)
binding signal (ETV1): 1 fold enrichment (6-mer frequency, TF over GST control)
binding signal (ETV3L): 1.02 fold enrichment (6-mer frequency, TF over GST control)
binding signal (ETS2): 1.06 fold enrichment (6-mer frequency, TF over GST control)
binding signal (ETV7): 1.14 fold enrichment (6-mer frequency, TF over GST control)
binding signal (ETV3): 1.01 fold enrichment (6-mer frequency, TF over GST control)
binding signal (ETV6): 1.03 fold enrichment (6-mer frequency, TF over GST control)
